Screens: PubChem BioAssay, Broad Institute
HSF1 activator: increases HSF-1 driven luciferase reporter signal | NIH3T3-HGL HSF-1 luciferase reporter, MG132, 8 h; 100% = twice DMSO control signal | AID 504408 | activation, % at 9 µM | actives 1.7% (n = 300,000);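 active = mean replicate activation of at least 50% with a set share of replicates each reaching 50%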
esBAF inh: inhibitors of esBAF chromatin remodeling in mouse ES cells | Bmi1-luciferase knock-in reporter, 24 h; 100% = twice the neutral-well signal | reporter increase, % at 12.5 µM | actives 2% (n = 350,000) | AID 602393; in the data active = activation above about 40%;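 also: a rise in the Bmi1 reporter signal indicates esBAF inhibition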
HSF1 inh: HSF1 inhibition | activity change, negative = inhibition, % at 7.5 µM (by protocol) | actives 0.77% (n = 300,000) | NIH3T3-HGL HSE-luciferase, MG132-induced, luminescence 8 h; stronger effect = lower value | AID 2098;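 active = more than half of replicate wells show activity change below -50%, luminescence cut by over half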;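 also: luciferase reports HSF-1 transcriptional activity via heat shock element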
Vif inh: HIV Vif inhibition; AID 602346; HEK293T cells, Vif self-association by quenched fluorescence, imaging, 24 h; inhibition, % at 7.49 µM; actives 0.35% (n = 340,000); in the data active = inhibition above about 50%, passing the limit was not always enough
Of the large screens only hits and unclear results are named; the others gave an inactive call. In the library only some 3.4% were active in any assay of this set; here they are far more common.

C[C@H](CO)N1C[C@H](C)[C@H](CN(C)S(=O)(=O)c2ccc(Cl)cc2)Oc2ccc(NC(=O)Cc3ccccc3)cc2C1=O	none (no result: HSF1 activator, HSF1 inh, Vif inh)
O=C(NCCN1CCN(C(=O)c2ccc(Br)cc2)CC1)c1ccc(Br)cc1	HSF1 activator 68
Nc1c(C(=O)c2ccccc2)sc2nsc(SCCN3CCOCC3)c12	HSF1 activator 60 (no result: esBAF inh)
Cc1ccc(CNC(=O)[C@H](C)N2C(=O)N3CCc4c([nH]c5ccccc45)[C@@]3(C)C2=O)cc1	HSF1 activator 97
O=C(Nc1ccc(O)c2c(=O)cc(-c3ccccc3Cl)oc12)c1ccc(Cl)c(Cl)c1	esBAF inh 50.8
O=c1[nH]cnc2cc(-c3ccccc3)sc12	esBAF inh 41.8
CCN(CC)C(=O)c1ccc(COc2ccc(Cl)c(C)c2)o1	esBAF inh 77.5
O=C(COC(=O)c1cc(=O)[nH]c2ccccc12)Nc1nc(-c2ccc(F)cc2)cs1	esBAF inh 44 (no result: HSF1 activator, HSF1 inh)
Clc1nnc(N/N=C/c2ccccc2)c2ccccc12	none
CC(=O)c1c(C)[nH]c(C(=O)Nc2ccc(C)c(C)c2)c1C	esBAF inh 84.8
COc1cccc(NC(=O)N(C)C[C@H]2Oc3cc(C#Cc4ccc(F)cc4)ccc3S(=O)(=O)N([C@H](C)CO)C[C@@H]2C)c1	none (no result: HSF1 activator, HSF1 inh, Vif inh)
CC(C)CCNC(=O)c1ccc2c(SCC(=O)O)c3c(nc2c1)CCCC3	HSF1 activator 62 (no result: esBAF inh)
C[C@@H]1CN([C@H](C)CO)C(=O)c2cccc(NS(C)(=O)=O)c2O[C@@H]1CN(C)C(=O)Nc1ccccc1	none (no result: HSF1 activator, HSF1 inh, Vif inh)
Oc1ccc(/C=N/Nc2ccc(C(F)(F)F)cn2)cc1	HSF1 activator 86 (no result: esBAF inh)
O=C(O)c1cccc(NC(=O)c2cccc(S(=O)(=O)N3CCCCC3)c2)c1	none
Cc1cc(N/C=C/C(=O)c2ccc(Br)cc2)no1	HSF1 activator 55, esBAF inh 81
COc1ccc(-c2coc3cc(OC4OC(CO)C(O)C(O)C4O)ccc3c2=O)cc1 (stereo unspecified)	none
COc1cc(C(=O)N/N=C/c2ccc(OC(=O)c3cccc(C)c3)cc2)ccc1O	none
C(=N\Nc1ccccn1)/c1ccc2c(c1)OCCO2	HSF1 activator 60.9
COc1ccc(C(=O)NCCn2cc(SCC(=O)NCc3ccco3)c3ccccc32)cc1	esBAF inh 52
Cc1cc(NC(=O)CCS(=O)(=O)c2nc(-c3ccccc3)cc(C(F)(F)F)n2)no1	none (no result: HSF1 activator, HSF1 inh)
COC(=O)c1ccc(NC(=S)Nc2ccccn2)cc1	esBAF inh 58
Clc1cccc(CSc2ncn(-c3ccccc3)n2)c1	esBAF inh 42
COc1ccc(C(=O)Nc2cnc(NC(=O)c3cccs3)cc2C)cc1	esBAF inh 46.9
CCCNC(=O)c1ccc2c(=O)c(O)c(-c3cccc(Br)c3)[nH]c2c1	HSF1 inh -52
O=C(Nc1ccccc1)C1=C[C@@H](C2CC2)C[C@@H](OCc2ccc(CO)cc2)O1	esBAF inh 59.5
COc1cccc(CNC(=O)C[C@@H]2C=C[C@H](NC(=O)C3CCC3)[C@@H](CO)O2)c1	none (no result: HSF1 activator, HSF1 inh, Vif inh)
CCC(=O)c1ccccc1OCCCn1cncn1	none
C[C@H]1CN([C@@H](C)CO)C(=O)c2cc(NC(=O)Nc3ccccc3)ccc2O[C@H]1CN(C)C(=O)Nc1ccc2c(c1)OCO2	none (no result: HSF1 activator, HSF1 inh, Vif inh)
Cc1cccc(C(=O)Nc2ccc(C(=O)/C=C/c3ccncc3)cc2)c1	HSF1 activator 92
Cc1cccc(NC(=O)Nc2ccc3c(c2)N(C)C(=O)CS3)n1	esBAF inh 49
COc1ccc(-c2cc(C(=O)N3CCN(c4ccc(F)cc4)CC3)no2)cc1OC	none
Cc1ccc2cc3cc(C(=O)N4CC(C)CC(C)C4)oc3nc2c1 (stereo unspecified)	none
Cc1ccc2[nH]c(C)c(CCNC(=O)c3cc4cc([N+](=O)[O-])ccc4oc3=O)c2c1	none (no result: esBAF inh)
COc1cccc(C(=O)N[C@@H](CCSC)c2nc3ccccc3[nH]2)c1	none (no result: esBAF inh)
Cc1sc2ncnc(N3CCC(C(=O)Nc4nc(-c5cccs5)cs4)CC3)c2c1C	HSF1 inh -54
COCC(=O)N1[C@H](CN(C)C(=O)c2ccncc2)[C@@H](c2ccccc2)[C@@H]1CO	none (no result: HSF1 activator, HSF1 inh, Vif inh)
Cc1cc(N)ccc1-c1cc2ccccc2oc1=O	Vif inh 52
C[C@H](CO)N1C[C@H](C)[C@H](CN(C)S(=O)(=O)c2cn(C)cn2)OCCCC[C@H](C)Oc2ccc(NC(=O)c3ccccc3)cc2C1=O	none (no result: HSF1 activator, HSF1 inh, Vif inh)
c1ccc(CNc2nc(-c3ccccc3)nc3ccccc23)cc1	none
Cc1cc(C2(c3cc(C)c(NC(=O)CN4CCOCC4)c(C)c3)CCCCC2)cc(C)c1NC(=O)CN1CCOCC1	HSF1 inh -57 (no result: esBAF inh, Vif inh)
O=C(Nc1ccccc1)OCCCc1ccccc1	esBAF inh 57.1
CCOc1ccc(NC(=O)c2nn(C)cc2Br)cc1	none
C[C@@H]1CN([C@H](C)CO)C(=O)c2cccc(NS(=O)(=O)c3cccs3)c2O[C@@H]1CN(C)CC1CCCCC1	none (no result: HSF1 activator, HSF1 inh, Vif inh)
Cc1nn(Cc2ccccc2Cl)c(C)c1NC(=O)CCCn1nc([N+](=O)[O-])c(Cl)c1C	HSF1 activator 61 (no result: esBAF inh)
CNC(=S)N(CCc1c(C)[nH]c2ccc(C)cc12)Cc1cc(OC)c(OC)c(OC)c1	HSF1 inh -66
O=C(C[C@H]1C[C@@H]2c3cc(NC(=O)Nc4ccccc4)ccc3O[C@@H]2[C@@H](CO)O1)NCc1cccnc1	none (no result: HSF1 activator, HSF1 inh, Vif inh)
C[C@H]1CCCCO[C@@H](CN(C)C)[C@@H](C)CN([C@@H](C)CO)C(=O)c2cc(NC(=O)c3ccccc3)ccc2O1	none (no result: HSF1 activator, HSF1 inh, Vif inh)
COc1ccccc1CNC(=O)c1ccc(NS(=O)(=O)c2cccs2)cc1	HSF1 activator 64 (no result: esBAF inh)
O=c1[nH]c(-c2ccc(-c3cccc(Cl)c3)o2)nc2ccccc12	esBAF inh 58 (no result: HSF1 activator, HSF1 inh)
CCC(=O)N(C)C[C@@H]1Oc2cc(-c3ccccc3)ccc2S(=O)(=O)N([C@@H](C)CO)C[C@@H]1C	none (no result: HSF1 activator, HSF1 inh, Vif inh)
COCC#Cc1ccc2c(c1)O[C@H](CN(C)C(=O)Nc1ccc(OC)cc1)[C@@H](C)CN([C@H](C)CO)S2(=O)=O	none (no result: HSF1 activator, HSF1 inh, Vif inh)
CC(=NCCc1ccccc1)C1=C(O)CSC1=O	HSF1 inh -79 (no result: esBAF inh)
COCC#Cc1ccc2c(c1)O[C@@H](CN(C)S(=O)(=O)c1cccc(F)c1)[C@@H](C)CN([C@@H](C)CO)S2(=O)=O	none (no result: HSF1 activator, HSF1 inh, Vif inh)
CC(=O)c1sc(NC(=O)COc2ccc(Cl)cc2Cl)nc1C	esBAF inh 45.0 (no result: HSF1 activator, HSF1 inh)
Cc1ccc2cc3cc(C(=O)NC4CC4)oc3nc2c1	esBAF inh 45
COc1ccc(NC(=O)COc2ccc(Br)cc2)c(OC)c1	none
COc1ccc(C)c2sc(=NC(=O)c3ccccc3)n(C)c12	esBAF inh 51
Nc1c2c(=O)oc(-c3ccccc3)cc2nn1-c1ccccc1	esBAF inh 70
COc1ccc(OCc2cc(C(=O)N3CCOCC3)no2)c(Cl)c1	HSF1 activator inconclusive
C[C@@H]1CCCCO[C@@H](CN(C)Cc2ccc(C(=O)O)cc2)[C@H](C)CN([C@@H](C)CO)C(=O)c2cc(NC(=O)c3ccncc3)ccc2O1	none (no result: HSF1 activator, HSF1 inh, Vif inh)
